Source: publication PMC5540273 (PLoS ONE, 2017)
Several values for one entry are separate records, joined by “and”; a condition that tells them apart may be missing. Identical values can stand only once. Like-named read-outs stand apart in the source and are kept apart here.

Key:
TTK = details: concentration: 1 μM, replicates: in singlicate; n = 1
TXK = details: n = 1
[1] = system: TYK2(JH1domain-catalytic); details: n = 1
[2] = system: TYK2(JH2domain-pseudokinase); details: n = 1
TYRO3 = details: n = 1
ULK1 = details: concentration: 1 μM, replicates: in singlicate; n = 1
ULK2 = details: n = 1
ULK3 = details: n = 1
VEGFR2 = system: T1, VEGFR2; details: n = 1
T1 construct: gene KDR

VPS34 = system: T2, VPS34; details: n = 1
T2 construct: gene PIK3C3

[3] = concentration: 1 μM, replicates: in singlicate
[4] = concentration: 1 μM,replicates: in singlicate, 1 µM
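Note: KINOMEscan kinase panel screen.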

SMILES	%Inh (TTK) [%]	%Inh (TXK; [3]) [%]	%Inh [1, 3] [%]	%Inh [2, 3] [%]	%Inh (TYRO3; [3]) [%]	%Inh (ULK1) [%]	%Inh (ULK2; [3]) [%]	%Inh (ULK3; [3]) [%]	%Inh (VEGFR2; [3]) [%]	%Inh (VPS34; [3]) [%]	%Inh (TXK; [4])	%Inh [1, 4]	%Inh [2, 4]	%Inh (TYRO3; [4])	%Inh (ULK2; [4])	%Inh (ULK3; [4])	%Inh (VEGFR2; [4])	%Inh (VPS34; [4])
CS(=O)(=O)c1ccc(-c2c(-c3ncn[nH]3)sc(N3CCOCC3)c2C#N)cc1	21	0	0	0	0	3	36	7	8	86								
Nc1ncnc2[nH]c(-c3ccccc3)nc12 [AH5015]	0	34	38	99.3	0	33	5	20	0	0								
COc1ccc2nc(-c3cccc(C)n3)nc(Nc3ccncc3)c2c1 [GSK204919]	0	9	10	82	4	4	0	2	0	0								
COc1cc2ncnc(Nc3ccc4nc(-c5ccccc5)[nH]c4c3)c2cc1OC.Cl [GW282450]	30	0	9	10	0	1	0	2	27	7								
Cn1ccc2ncnc(Oc3cccc(C(=O)Nc4ccccc4)c3)c21	0	0	0	0	0	0	6	9	59	11								
Cc1cccc(-c2nc(Nc3ccncc3)c3ccccc3n2)n1 [GW855857]	10	11	8	40	0	0	0	8	0	52								
Cc1ccc(NC(=O)Nc2cccc(Cl)c2)cc1-c1ccc(C(=O)Nc2ccncc2)cc1 [GSK1398468]	0	0	0	26	0	11	0	5	16	0								
Cc1cccc(-c2nc(Nc3ccc4[nH]ncc4c3)c3ccccc3n2)n1 [GW857175]	3	0	11	36	0	12	8	18	23	0								
O=C(O)COc1ncnc2cc(-c3ccc4[nH]ncc4c3)sc12	0	14	29	55	0	43	26	33	36	27								
Cc1cc(-c2ccc3c(c2)CC[C@@H](N[C@@H](C)c2ccccc2)C3)cnc1N.Cl [GW412617]	0	16	24	6	17	19	8	16	1	68								
Cc1ccc(-c2cc(-c3c[nH]nc3-c3ccccn3)ccn2)cc1 [GW684088]	0	0	18	22	0	0	0	3	22	0								
Cl.O=C(Nc1cccc(-c2nn3ncccc3c2-c2ccnc(Nc3cccnc3)n2)c1)c1c(F)cccc1F [GSK312879]	0	1	12	19	0	34	0	5	0	0								
Cc1nnc(-c2ccc3occ(-c4ccc(S(C)=O)cc4)c3c2)[nH]1 (centres unmarked)	8	0	8	59	0	4	23	14	1	88								
CN1C(=O)C(Nc2ccc(Cl)c(C(=O)O)c2)=C(c2ccc(Cl)cc2)C1=O [SB-404290]	22	0	0	0	0	2	2	24	6	28								
Cc1cccc(-c2nc(-c3ccc(S(C)(=O)=O)cc3)sc2-c2ccnc(NCCc3ccccc3)c2)c1	10	6	0	18	0	0	8	0	0	82								
Cc1c(Cn2ccn3c(=O)cc(N4CCOCC4)nc23)cccc1C(F)(F)F [GSK2289044]	1	0	0	0	0	7	0	0	1	95.1								
O=S(=O)(c1ccc(-c2ccnc3[nH]ccc23)cc1)N1CCCC1 [GSK846226]	20	9	62	20	0	19	0	27	15	46								
Fc1cccc(COc2nnc(-c3ccc4c(c3)CCO4)o2)c1	14	0	3	6	0	0	14	0	25	17								

SMILES	%Inh (TTK) [%]	%Inh (TXK; [3]) [%]	%Inh [1, 3] [%]	%Inh [2, 3] [%]	%Inh (TYRO3; [3]) [%]	%Inh (ULK1) [%]	%Inh (ULK2; [3]) [%]	%Inh (ULK3; [3]) [%]	%Inh (VEGFR2; [3]) [%]	%Inh (VPS34; [3]) [%]	%Inh (TXK; [4])	%Inh [1, 4]	%Inh [2, 4]	%Inh (TYRO3; [4])	%Inh (ULK2; [4])	%Inh (ULK3; [4])	%Inh (VEGFR2; [4])	%Inh (VPS34; [4])
COc1cccc(NC(=O)NC2CCN(c3ccnc(Nc4ccc(F)cc4)n3)C2)c1 (centres unmarked) [GSK1379721]	9	41	26	52	0	13	0	9	10	7								
COc1ccc(Nc2nccc(-c3cccc(NC(=O)c4cc5cc(F)ccc5[nH]4)c3)n2)cc1 [GSK1229782]	13	17	41	47	23	16	0	23	4	33								
CSc1nn2c(=O)cc(N3CCOCC3)nc2n1Cc1cccc(C(F)(F)F)c1C [GSK2363608]	0					15					10% and 0%	51% and 72%	16% and 8%	0% and 18%	5% and 0%	15% and 0%	8% and 0%	94.7% and 96.7%
Cc1cccc(-c2nc(Nc3cccc(C(N)=O)c3)c3ccccc3n2)n1 [GW876019]	0	0	19	25	9	0	0	0	0	4								
COc1ccc(CNC(=O)NC2CCN(c3ccnc(Nc4cc(OC)c(OC)c(OC)c4)n3)C2)cc1 (centres unmarked) [GSK1379748]	0	8	48	31	0	0	0	86	4	7								
Cc1cccc(-c2cc(Nc3ccncc3)c3ccccc3n2)n1 [GSK223675]	0	87	0	22	0	13	0	6	15	0								
Cn1ccc2ncnc(Oc3ccc(NC(=O)Nc4ccccc4)cc3)c21	0	1	0	0	0	0	0	3	97.8	0								
CC(=O)Nc1nc2cnc(Nc3cc(NC(=O)c4cccc(CCC#N)c4)ccc3C)nc2s1	16	0	21	27	1	0	20	0	29	12								
Cc1ccc(C(=O)Nc2ccc(Nc3ccnc4cc(-c5ccccn5)ccc34)cc2O)cc1.Cl [GW440146]	0	5	28	19	0	0	0	3	13	0								
Fc1cc(Cl)ccc1Nc1ccnc2cc(I)ccc12 [GW551191]	0	28	13	16	18	3	0	0	6	2								
COc1ccccc1CNC(=O)c1cc(C(=O)c2ccccc2C)c[nH]1 [GSK364507]	0	27	5	21	15	4	0	9	0	1								
COc1ccc(C2=C(Nc3cccc(C(=O)O)c3)C(=O)NC2=O)cc1 [SB-390765]	10	21	0	0	22	16	8	28	21	33								
CN(C)CCN(C)C(=O)c1cc(-c2ccncc2)c(-c2ccc(Cl)c(O)c2)o1.Cl.Cl [SB-710397]	0	4	43	45	0	13	0	9	0	0								
COc1cc2nccc(Nc3ccc(NC(=O)c4ccc(C)cc4)c(O)c3)c2cc1OC.Cl [GW440132]	0	10	0	1	0	21	0	7	0	14								
Cl.Oc1ccc(-c2nc(-c3ccccc3)[nH]c2-c2ccncc2)cc1 [SB-428218]	0	8	100	67	0	8	0	6	0	0								
CCn1c(-c2cccnc2O)nc2cnccc21 [SB-736715]	0	0	0	0	0	0	0	0	0	0								
O=C(Nc1ccc2c(c1)OCO2)NC1CCN(c2ccnc(Nc3ccc(F)cc3)n2)C1 (centres unmarked) [GSK1379724]	26	43	9	33	0	9	0	16	0	0								
